The results in this text go back to PubChem BioAssay AID434927 (Sanford-Burnham Center for Chemical Genomics, 2010).

Values without a mark were called inactive. The source made the active and inactive calls.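 Rule for the calls: active = inhibition above about 23% in any of six single-dose repeats (limit read from the data); inactive = the rest.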

Sequence of Intestinal-type alkaline phosphatase (Homo sapiens) (P09923 whole entry, looked up): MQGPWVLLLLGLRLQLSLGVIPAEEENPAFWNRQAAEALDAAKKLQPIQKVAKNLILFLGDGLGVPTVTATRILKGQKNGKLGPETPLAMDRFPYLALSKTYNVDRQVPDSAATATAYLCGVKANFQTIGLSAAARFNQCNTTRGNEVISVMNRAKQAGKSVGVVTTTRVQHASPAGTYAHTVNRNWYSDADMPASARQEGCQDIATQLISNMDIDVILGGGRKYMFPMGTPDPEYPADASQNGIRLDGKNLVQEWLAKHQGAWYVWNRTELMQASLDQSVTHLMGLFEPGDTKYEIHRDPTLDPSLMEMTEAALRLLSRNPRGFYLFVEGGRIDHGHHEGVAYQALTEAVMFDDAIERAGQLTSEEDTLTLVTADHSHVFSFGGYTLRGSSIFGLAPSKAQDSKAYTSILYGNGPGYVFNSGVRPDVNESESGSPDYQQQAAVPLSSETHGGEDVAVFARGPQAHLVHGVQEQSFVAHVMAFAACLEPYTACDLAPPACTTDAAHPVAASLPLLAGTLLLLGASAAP

The experiment has as its target Intestinal-type alkaline phosphatase (Homo sapiens) (UniProt P09923). Kind of experiment: human IAP inhibitors, confirmation, biochemical, luminescence, single concentration, uHTS hits (AID 434927).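 Note: plate controls were DMSO wells with enzyme for no effect and wells lacking enzyme for full effect.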 The note with it: purified human IAP, CDP-Star luminescence, 30 min; at 8.3 µM; active compounds read high.
Take `COc1cccc(-c2nc(CS(=O)(=O)CC(=O)Nc3cc(OC)ccc3OC)c(C)o2)c1`: the inhibition was 31.5% (active).
On to `Cc1ccc(-c2cc(C(=O)N/N=C/c3ccccc3O)n[nH]2)o1`, for which the inhibition was 39.3% (active).
In the case of `COc1cc(/C=C/C(=O)OCC(=O)NC(=O)NC2CCCCC2)ccc1OC(F)F`, the inhibition is 78.7% (active).
Regarding `CC(C)n1cc(CN2CCC(C(=O)Nc3cccc(-c4cccc(Cl)c4)c3)CC2)cn1`, the inhibition is -96.7%.
For `O=C(NNC(=S)NC(=O)c1ccccc1)c1cccnc1`, the inhibition is -320%.
For `O=C(NCCCN1CCOCC1)c1ccc2c(c1)N(Cc1ccc(Cl)cc1)C(=O)c1ccccc1S2=O` (stereo not drawn), the inhibition is -47.5%.
As to `Oc1ccc(N=Nc2c(O)ccc3ccccc23)cc1`, the inhibition is -91.9%.
In the case of `CN(C)c1ccc2nc3c(=O)[nH]c(=O)nc-3n(CC(O)C(O)C(O)CO)c2c1` (stereo not drawn), the inhibition is -87.3%.
For the compound `CCCn1c(/C=C/c2ccccc2)nc2ccccc21`, the inhibition is 36.8% (active).
Regarding `O=C(N/N=C/c1c(O)ccc2ccccc12)c1[nH]ncc1Br`, the inhibition is 42.8% (active).
In the case of `O=C(O)C1OC(Oc2c(-c3ccc(O)c(O)c3)oc3cc(O)cc(O)c3c2=O)C(O)C(O)C1O` (stereo not drawn), the inhibition was 32.1% (active).
As for `Cc1nc2c3ccccc3nc(NNC(=O)CCC(=O)NCCC(C)C)n2n1`, the inhibition is -64.4%.
Consider `CC1=NN(c2nc3ccccc3[nH]2)C(=O)/C1=C/N(C)C`, for which the inhibition is -57%.
`C=CCN1C(=O)/C(=C\C=C2\N(C)c3ccccc3C2(C)C)SC1=S`: the inhibition is -267%.
As to `Cc1ccc(O)c(/C=N/NC(=O)c2[nH]ncc2Br)c1`, the inhibition was 23.2% (active).
On to `CCn1cnc2sc(C(=O)O)c(C)c2c1=O`, for which the inhibition was 64% (active).
`O=C1C2C3C=CC(C3)C2C(=O)N1c1n[nH]c(-c2cccnc2)n1` (stereo not drawn): the inhibition is -82.5%.
Take `COc1cc(NC(=O)NCC2CCN(Cc3ccccc3Cl)CC2)cc(OC)c1OC`: the inhibition was -142%.
To `COc1ccc(O)c(/C=N/NC(=S)NCCc2ccccc2)c1` belongs -91.2%.
For the compound `O=C(NC(=S)NNC(=O)c1ccccc1O)c1ccc(F)cc1`, the inhibition is 62.4% (active).
`COc1ccc(C=C2C(=O)c3ccccc3C2=O)cc1O`: the inhibition is 56.2% (active).
`CC(NS(=O)(=O)c1ccc(Br)cc1)C(=O)Nc1nc2ccccc2[nH]1` (stereo not drawn): the inhibition was 66.7% (active).
`COc1cc(/C=C(\C#N)C(=O)c2ccc(O)c(O)c2)cc(I)c1O`: the inhibition was 40.4% (active).
Consider `Cc1nc(S/C(=C/c2ccc(-c3ccc(Cl)cc3)o2)C(=O)O)n[nH]1`, for which the inhibition is -88.7%.
As to `N#C/C(=C(\O)c1ccco1)c1ccccn1`, the inhibition was 55.3% (active).
Regarding `Cn1nnnc1N=N/C(=N/Nc1ccccc1)c1ccccc1`, the inhibition was 54.9% (active).
For the compound `Cc1cc(C)c2nc(SCC(=O)NNC(=O)c3ccco3)c(C)cc2c1`, the inhibition was -58.7%.
Regarding `O=C(Nc1cccc(-c2cccc(F)c2)c1)C1CCN(C2CCC2)CC1`, the inhibition is 67.6% (active).
Turning to `O=C(NC1CCCCCC1)c1ccc(-n2cnnc2)cc1`, the inhibition was -58.8%.
In the case of `COc1ccccc1C1CN(c2ccccc2)N=C1c1cccs1` (stereo not drawn), the inhibition was -128%.
As to `CCn1c2ccccc2c2cc(NC(=O)c3coc(=O)c(Br)c3)ccc21`, the inhibition is 39.2% (active).
Regarding `CCOc1ccc(CC(=O)NNC(=S)NC2CCCCC2)cc1OCC`, the inhibition was -79.5%.
For the compound `Cc1[nH]n(-c2nc(-c3ccccc3)cc(=O)[nH]2)c(=O)c1CCO`, the inhibition is 47.5% (active).
